Experimental data taken from article PMC9574860, “Chemical Toolkit for PARK7: Potent, Selective, and High-Throughput” (Journal of Medicinal Chemistry, 2022).
About 400 (5.1%) of roughly 7,900 compounds showed an effect of 50% or more. For the sample, strong results were picked, then their nearest neighbours and some compounds at random.

molecular target: Parkinson's disease protein 7 (PARK7/DJ1) (human, UniProt Q99497); test: primary screen, percent inhibition; read as competition with a fluorescent probe by fluorescence polarization; higher = more effect of the substance; conditions: 100 µM
Summary of the method: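 Fluorescence-polarization probe displacement (JYQ-107, 20 nM final, 2 h) after 2 h preincubation of PARK7 (0.2 μM final) with each fragment at 100 μM final. Read-out ex/em 480/520 nm; remaining activity derived from FP signal loss relative to reference controls.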

Parkinson's disease protein 7 (PARK7/DJ1), sequence (Q99497 whole entry, looked up, the tested form may be a part): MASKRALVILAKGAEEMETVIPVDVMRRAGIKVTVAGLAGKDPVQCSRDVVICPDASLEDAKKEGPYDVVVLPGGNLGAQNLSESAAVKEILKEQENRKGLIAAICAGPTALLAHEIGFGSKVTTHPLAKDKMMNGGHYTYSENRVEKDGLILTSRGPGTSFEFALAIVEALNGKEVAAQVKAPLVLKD

| Compound | Inhibition % [%] |
| --- | --- |
| O=C1CCN1c1ccc(O)cc1 | 5.37 |
| Cl.O=C(CCl)Nc1ccc(N2CCCCC2)cc1 | 89.3 |
| C=CC(=O)NCCc1ccc(F)cn1 | -26.8 |
| C=CC(=O)Nc1ccc2c(c1)CCC2 | 7.23 |
| C=CC(=O)N1CCN(CC)C(=O)C1(C)C | 2.96 |
| O=C(CCl)Nc1cccc2ncccc12 | 40.3 |
| Cc1nc(C2CC2)nc(S)c1C#N | 2.7 |
| CC(=O)Nc1cccc(NC(=O)CCl)c1 | 19.2 |
| CC1CC(C)CC2(C1)NC(=O)N(CCC1OCCO1)C2=O (stereo not drawn) | 2.2 |
| O=C(CCl)N1CCCCCC1 | 14.9 |
| Cc1nn(C)c(C)c1C1CCCN1C1CCOC1=O (stereo not drawn) | 4.25 |
| C=CC(=O)N1CCC(Cc2ccncc2)C1 (stereo not drawn) | 6.08 |
| NC(=O)N1CCc2cc(S(=O)(=O)F)ccc21 | 10.9 |
| Cn1c(=O)oc2cc(C(=O)CCl)ccc21 | 0.517 |
| O=C(CCl)Nc1cc(C(F)(F)F)ccc1-n1cncn1 | 32.5 |
| O=C(CCl)c1ccc(Cl)cc1 | 75.6 |
| Cc1cc(B2OC(C)(C)C(C)(C)O2)sn1 | 0.986 |
| Cc1cccc(C)c1NC(=O)Cn1cnc(C#N)n1 | 6.38 |
| C=CC(=O)NC1CCCN(c2cccnc2)C1=O (stereo not drawn) | 15.4 |
| Cc1c(NC(=O)c2cccnc2S)cnn1CCC(C)C | 3.61 |
| COc1ccc(F)cc1S(=O)(=O)n1ccnc1C | 3.76 |
| NC(=O)c1coc(C(=O)CCl)c1 | 96.3 |
| CC(NC(=O)CCl)c1cccs1 (stereo not drawn) | 9.37 |
| C=CC(=O)N1CCN(C(=O)CN2C(=O)CCC2=O)CC1 | 6.08 |
| C=CC(=O)NCc1noc2c1CCCC2 | 4.47 |
| O=C(CCl)NCCc1ccc(F)cc1 | 26.6 |

| Compound | Inhibition % [%] |
| --- | --- |
| O=C(CS)Nc1ccc(F)cc1 | 5.25 |
| CCOC(=O)c1ccc(NC(=O)CCl)cc1 | 56.5 |
| COc1ccc(NS(=O)(=O)C=Cc2ccccc2)cn1 | 59.9 |
| O=C1CCN1c1ccccc1 | 5.28 |
| CN(Cc1cc(C#N)ccc1F)C(=O)CCl | 50.3 |
| N#Cc1ccnc(C(=O)O)c1 | 1.71 |
| CCN(Cc1ccc(OC)c(F)c1)C(=O)CCl | 10 |
| CCCc1nnc(NS(=O)(=O)c2cccc(S(=O)(=O)F)c2)o1 | 98.8 |
| C=CC(=O)Nc1c(C)nn(C(C)C)c1C | 0.88 |
| N#CC(=Cc1ccc(N2CCOCC2)cc1)C(N)=O | 12.7 |
| Cc1ccc(F)c(OS(=O)(=O)c2cn[nH]c2C)c1 | 11.7 |
| O=C(Nc1ccccc1)NC1CN(c2ccccc2)C1=O (stereo not drawn) | 5.74 |
| COC(=O)c1ccc(C)c(NC(=O)CCl)c1 | 3.25 |
| O=C(CCl)N1CCN(c2ncccn2)CC1 | 91.6 |
| NC(=O)c1ccsc1NC(=O)CCCl | 9.06 |
| O=C(CCCl)N1CCc2ccccc21 | 3.9 |
| CN(C)CCc1ccc(B(O)O)cc1.Cl | 2.57 |
| O=c1oc2cc(OCC3CO3)ccc2c2c1CCC2 (stereo not drawn) | 10.6 |
| O=c1onc(-c2cccnc2)n1Cc1cc(F)cc(F)c1 | 16.6 |
| O=S(=O)(F)c1ccc2[nH]ncc2c1 | 53 |
| CC(=O)c1ccc(N2CCN(C(=O)CCl)CC2)c(F)c1 | 11 |
| O=C(CCl)NCc1ccc(N2CCOCC2)c(F)c1 | 10.8 |
| O=C(CCl)Nc1ccccc1C(F)(F)F | 11.7 |
| Nc1ccc(S(=O)(=O)F)c(F)c1 | 12.3 |
| C=CC(=O)N1CC(C)OC(COC)C1 (stereo not drawn) | 6.19 |
| C=CC(=O)N1CCCC(c2nc(C)c(C)s2)C1 (stereo not drawn) | 6.18 |

| Compound | Inhibition % [%] |
| --- | --- |
| OB(O)c1cccc2c1OCCC2 | 4.89 |
| O=S(=O)(F)Cc1ccccc1Cl | 7.95 |
| N#Cc1ccnc2ccnn12 | 4.63 |
| O=C(O)CN1C(=O)CSC1=O | 17.6 |
| C=CC(=O)NCC1CCCc2sc(C)nc21 (stereo not drawn) | 5.16 |
| O=C(CS)Nc1ccccc1 | 50.4 |
| N#CSc1ccc(NC(=O)CCl)c(F)c1 | 72 |
| CC(C)(C)C(=O)NCc1ccc(C(=O)CCl)s1 | 76.2 |
| CC(C)N1CCN(c2oc(-c3ccco3)nc2C#N)CC1 | 10 |
| O=C(CCl)N1CCc2sccc2C1 | 83.6 |
| CC1(C)COCCN1Cn1nc(-c2ccccc2)oc1=O | 8.59 |
| Cc1c(C#N)c(NC(=O)CCl)n(-c2ccc(F)cc2)c1C | 1.78 |
| C=CC(=O)N(Cc1cccc(-c2cccnc2)c1)C1CC1 | 12.4 |
| O=C(CN1CCSC1=O)NC1CCN2CCCCC12 (stereo not drawn) | 10.2 |
| OB(O)c1ccc(OCC(F)(F)F)cc1F | 13 |
| Cc1ccc(CNC(=O)n2ccnc2)cc1 | 104 |
| O=C(CCl)Nc1ccc2c(c1)oc1ccccc12 | 62.9 |
| O=[N+]([O-])c1ccccc1S(=O)(=O)F | 99.1 |
| O=C(O)CC1CC(=O)N1 (stereo not drawn) | 65.7 |
| O=C(CCl)Nc1ccc(Br)cc1C(=O)O | 46.1 |
| Cc1csc(NC(=O)CCl)n1 | -1.74 |
| Cc1ccccc1N1CCN(C(=O)n2ccnc2)CC1 | 8.38 |
| O=C(CCl)NC(=O)Nc1ccc2c(c1)OCO2 | 1.46 |
| C=CC(=O)N(C)CC(=O)Nc1cc(C)on1 | 7.52 |
| O=C(CCl)N1CCc2cc([N+](=O)[O-])ccc21 | 5.06 |
| C=CC(=O)Nc1cccc(NC(C)=O)n1 | -0.654 |

| Compound | Inhibition % [%] |
| --- | --- |
| C=CC(=O)Nc1cc2ccccn2n1 | 30.2 |
| CN(Cc1ccc(OC(F)F)cc1)C(=O)CCl | 51.1 |
| O=C(C=CC1=CCCC1)N1CCCC(N2CCNC2=O)C1 (stereo not drawn) | 28 |
| CSc1ccccc1NC(=O)CN(C)C(=O)CCl | 34.6 |
| CC(=O)NC(C)c1ccc(C(=O)CCl)cc1 (stereo not drawn) | 38.2 |
| Nc1cncc(S(=O)(=O)F)c1 | 95.6 |
| Cc1ccc(CN2CCCN(C(=O)CCl)CC2)cc1.Cl | 13 |
| O=C(CC1SC(=O)NC1=O)Nc1ccccc1 (stereo not drawn) | 82.7 |
| COc1ccc(S(N)(=O)=O)cc1NC(=O)CCl | 2.41 |
| O=C(CCCl)N1CCN(c2ncccn2)CC1 | 3.8 |
| C=CC(=O)NCC1(C)CC(F)(F)C1 | 5.99 |
| CC(C)(C)OC(=O)N1CCC(B2OC(C)(C)C(C)(C)O2)C1 (stereo not drawn) | 1.29 |
| N#Cc1cccc(OCC(F)(F)F)n1 | -0.809 |
| C=CC(=O)N1CCC(CC(=O)NC)CC1 | 5.8 |
| C=CC(=O)N[C@H](C(=O)O)c1ccccc1 | 3.77 |
| C=CC(=O)NCc1nc2c(s1)COCC2 | 5.36 |
| O=S(=O)(F)c1ccccc1Br | 44.3 |
| COc1ccc2[nH]c(CCCCl)nc2n1.Cl | 23.2 |
| C=CC(=O)N1CC(OC)Cc2ccccc21 (stereo not drawn) | 13.5 |
| Cc1ccc(C=CS(=O)(=O)Nc2cc(C)nn2C)cc1 | 20 |
| CN(CC1COc2ccccc2O1)C(=O)CCl (stereo not drawn) | 96.7 |
| Cl.O=C(CCl)Nc1ccc(CN2CCOCC2)cc1 | 40.1 |
| CC(C)(C)n1nccc1B1OC(C)(C)C(C)(C)O1 | 6.06 |
| O=C(CCl)N(C1CCCCC1)C1CCS(=O)(=O)C1 (stereo not drawn) | 1.27 |
| C=CC(=O)Nc1cn(C)nc1C1CC1 | 10 |
| C=CC(=O)NCc1nnc(C2CC2)o1 | 6.84 |

| Compound | Inhibition % [%] |
| --- | --- |
| COc1cncc(C#N)n1 | 9.79 |
| Cc1nn(S(=O)(=O)c2ccccc2)c(C)c1C | 6.77 |
| Cc1csc(NS(=O)(=O)c2cccc(S(=O)(=O)F)c2)n1 | 83.9 |
| Cl.NCc1cc(=O)[nH]c(S)n1 | 27.5 |
| CC1(C)OB(c2cccc3scnc23)OC1(C)C | 3.85 |
| CC1CC(N2CCC(O)CC2)C(=O)O1 (stereo not drawn) | 5.67 |
| C=C(C(=O)O)c1ccccc1F | 3.02 |
| Cc1ccc(B2OC(C)(C)C(C)(C)O2)cc1[N+](=O)[O-] | 3.85 |
| Cc1noc(C)c1C(=O)CCl | 13.5 |
| CC(C)CC(=O)NNS(=O)(=O)c1cccc(S(=O)(=O)F)c1 | 98.2 |
| C=CC(=O)Nc1ccc2c(c1)OCCCO2 | 3.17 |
| Cc1cn2c(C=C(C#N)c3ccccn3)c(C)nc2s1 | 13.6 |
| O=C(O)c1ccnnc1S | 83.3 |
| O=C(CCl)c1ccccn1 | 102 |
| Cc1ccc(S(=O)(=O)N2CCCCC2C2OCCO2)cc1 (stereo not drawn) | 3.92 |
| CN(C)CCOc1ccccc1B1OC(C)(C)C(C)(C)O1 | 6.97 |
| CC(=O)Nc1ccc(NC2SC(=O)NC2=O)cc1 (stereo not drawn) | 66.6 |
| Cc1ccc(C=CS(=O)(=O)Nc2cnn(CCO)c2)cc1 | 14.7 |
| C=CC(=O)Nc1ccc(OC)c(F)c1 | 4.48 |
| Cc1n[nH]c(C)c1CNc1ccc(Cl)c(C#N)n1 | 1.98 |
| Cc1cc(NS(=O)(=O)c2ccc(S(=O)(=O)F)cc2)c[nH]c1=O | 92.6 |
| COc1cccc(C2CCCN2C(=O)CCl)c1 (stereo not drawn) | 2.56 |
| N#Cc1ncccc1Cl | 0.27 |
| C=CC(=O)N1CCC(NC(=O)c2oc(C)cc2C)CC1 | 3.91 |
| O=C1Cc2cc(C(=O)CCl)ccc2N1 | 81.4 |
